Inconclusive results are not listed. Unmarked numbers belong to inactive results. The source made the active and inactive calls. Calls follow the shape of the dose curve; as a rule, active = well fitted inhibition curve with a large enough effect; inconclusive = small, poorly fitted or top-dose-only effect; inactive = flat fitted curve, though single readings scatter.
What follows are compounds tested on GB4 (assay: qHTS profiling for inhibitors of Plasmodium falciparum proliferation (AID 504749; also: nearly all actives have a fitted effect of over 60% in size;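 as to activity, negative = inhibition: 0% = DMSO vehicle and full inhibition = artemisinin control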)). Details: P. falciparum in erythrocytes, SYBR Green DNA, 72 h; series mostly up to 28.7 µM; activity, negative = inhibition: at the top concentration.
Outline: (§1)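 Parasite proliferation within erythrocytes, 72 h exposure. Endpoint: SYBR Green I fluorescence after overnight lysis at room temperature. Controls: 0.29 uM artemisinin, DMSO.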
Potency is read from the fitted curve at half-maximal effect.

SMILES	activity, negative = inhibition	Potency
CC[N+](CC)(CC)CCOc1cccc(OCC[N+](CC)(CC)CC)c1OCC[N+](CC)(CC)CC	-13.7%	–
Cc1ccc(C(=O)Nc2ccc(S(=O)(=O)O)c3cc(S(=O)(=O)O)cc(S(=O)(=O)O)c23)cc1NC(=O)c1cccc(NC(=O)Nc2cccc(C(=O)Nc3cc(C(=O)Nc4ccc(S(=O)(=O)O)c5cc(S(=O)(=O)O)cc(S(=O)(=O)O)c45)ccc3C)c2)c1	-6.23%	–
CS(=O)(=O)Nc1ccc([N+](=O)[O-])cc1Oc1ccccc1	-12% [at 12.8 µM]	–
CC(=O)OCC(CCn1cnc2cnc(N)nc21)COC(C)=O	-2.02%	–
C[C@](N)(Cc1ccc(O)c(O)c1)C(=O)O	-19.8%	–
COc1ccccc1OCC(O)CN1CCN(CC(=O)Nc2c(C)cccc2C)CC1 (stereo not given)	-5.97%	–
Cc1cn([C@H]2C=C[C@@H](CO)O2)c(=O)[nH]c1=O	-6.8%	–
Clc1ccccc1C(c1ccccc1)(c1ccccc1)n1ccnc1	–	809 nM (active)
CC(C)(C)C(=O)Oc1ccc(S(=O)(=O)Nc2ccccc2C(=O)NCC(=O)O)cc1	1.18%	–
NC(=O)OCC(COC(N)=O)c1ccccc1	-4.09%	–
O=c1c(-c2ccc(O)cc2)coc2cc(O)cc(O)c12	-12.8%	–
CCCNCC(O)COc1ccccc1C(=O)CCc1ccccc1 (stereo not given)	–	675 nM (active)
NCCc1cnc[nH]1	3.24%	–
CN(C)c1nc(N(C)C)nc(N(C)C)n1	0.324% [at 12.8 µM]	–

The compounds below were run on HB3 in the same assay as above. Details: P. falciparum in erythrocytes, SYBR Green DNA, 72 h; series mostly up to 28.7 µM; activity, negative = inhibition: at the top concentration.
Outline: as §1

SMILES	activity, negative = inhibition	Potency
CC(C)C(=O)Nc1ccc([N+](=O)[O-])c(C(F)(F)F)c1	-8.15%	–
NC(=O)NO	2.49%	–
CCOC(=O)C(C)(C)Oc1ccc(Cl)cc1	-0.554%	–
CC(CCc1ccc(O)cc1)NCCc1ccc(O)c(O)c1 (stereo not given)	4.25%	–
Cc1cn([C@H]2C[C@H](N=[N+]=[N-])[C@@H](CO)O2)c(=O)[nH]c1=O	5.57%	–
Cc1cc(C(C)(C)C)c(O)c(C)c1CC1=NCCN1	8.59%	–
NS(=O)(=O)c1cc2c(cc1Cl)NCNS2(=O)=O	-0.657%	–
CCOC(=O)c1ncn2c1CN(C)C(=O)c1cc(F)ccc1-2	8.03%	–
COC(=O)Nc1nc2ccc(C(=O)c3cccs3)cc2[nH]1	-0.0472%	–
Clc1ccc2nsnc2c1NC1=NCCN1	8.8%	–
Cn1c(=O)c2c(ncn2C)n(C)c1=O	-0.539%	–
CC(C)Cc1ccc(C(C)C(=O)O)cc1 (stereo not given)	4.33%	–
Cn1cnc2c1c(=O)[nH]c(=O)n2C	7.54%	–
Cn1c(=O)c2[nH]cnc2n(C)c1=O	6.55%	–
NCCCCCC(=O)O	1.69% [at 12.8 µM]	–
CC(C)(Oc1ccc(C2CC2(Cl)Cl)cc1)C(=O)O (stereo not given)	-1.69%	–
CN1C(C(=O)Nc2ccccn2)=C(O)c2ccccc2S1(=O)=O	-3.89% [at 12.8 µM]	–
N[C@@H](Cc1c[nH]c2ccc(O)cc12)C(=O)O	12.6%	–

SMILES	activity, negative = inhibition	Potency
COc1cc2c(c(OC)c1OC)-c1ccc(OC)c(=O)cc1[C@@H](NC(C)=O)CC2	4.71%	–
Cc1cc(C(C)(C)C)cc(C)c1CC1=NCCN1	-0.82% [at 12.8 µM]	–
Cc1cnc(C(=O)NCCc2ccc(S(=O)(=O)NC(=O)NC3CCCCC3)cc2)cn1	12%	–
CN1CCN2c3ccccc3Cc3ccccc3C2C1 (stereo not given)	3.87%	–
Nc1nnc(-c2cccc(Cl)c2Cl)c(N)n1	-8.17%	–
CC[N+](CC)(CC)CCOc1cccc(OCC[N+](CC)(CC)CC)c1OCC[N+](CC)(CC)CC	6.26%	–
Cc1ccc(C(=O)Nc2ccc(S(=O)(=O)O)c3cc(S(=O)(=O)O)cc(S(=O)(=O)O)c23)cc1NC(=O)c1cccc(NC(=O)Nc2cccc(C(=O)Nc3cc(C(=O)Nc4ccc(S(=O)(=O)O)c5cc(S(=O)(=O)O)cc(S(=O)(=O)O)c45)ccc3C)c2)c1	-8.92%	–
CS(=O)(=O)Nc1ccc([N+](=O)[O-])cc1Oc1ccccc1	6.34% [at 12.8 µM]	–
CC(=O)OCC(CCn1cnc2cnc(N)nc21)COC(C)=O	1.95%	–
C[C@](N)(Cc1ccc(O)c(O)c1)C(=O)O	-2.48%	–
COc1ccccc1OCC(O)CN1CCN(CC(=O)Nc2c(C)cccc2C)CC1 (stereo not given)	7.19%	–
Cc1cn([C@H]2C=C[C@@H](CO)O2)c(=O)[nH]c1=O	-1.26%	–
Clc1ccccc1C(c1ccccc1)(c1ccccc1)n1ccnc1	–	501 nM (active)
CC(C)(C)C(=O)Oc1ccc(S(=O)(=O)Nc2ccccc2C(=O)NCC(=O)O)cc1	-6.88%	–
NC(=O)OCC(COC(N)=O)c1ccccc1	3.84%	–
COc1ccccc1N1CCN(CC(O)COc2cccc3ccccc23)CC1 (stereo not given)	-7.89%	–
O=c1c(-c2ccc(O)cc2)coc2cc(O)cc(O)c12	6.53%	–
CCCNCC(O)COc1ccccc1C(=O)CCc1ccccc1 (stereo not given)	–	2000 nM (active)

Source: PubChem BioAssay (NCATS)
